The panel holds about 83,000 compounds, 20% with a hit somewhere; the sample as a whole holds those more often.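 Activity criterion: percent growth below 10, measured after cells in 96-well plates were exposed to a single compound concentration for 48 hours.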 Unmarked numbers belong to inactive results. The source made the active and inactive calls.

This note sets out measurements from PubChem BioAssay (NCI).

Common to all, as to test: NCI-60 one-dose screen, 48 h (100 = growth as untreated, 0 = no growth, -100 = all killed)
What all share (details): 10 µM unless noted

Experiment [1] has as its system DU-145 prostate.
In experiment [2] the test system is K-562 leukemia.
Experiment [3] has as its system MALME-3M melanoma.
The subject of experiment [4] is MDA-MB-231 breast.
The subject of experiment [5] is RXF 393 renal.
For experiment [6], the system named is SF-268 CNS.
The subject of experiment [7] is SF-295 CNS.
Experiment [8] concerns SF-539 CNS.
Experiment [9] has as its system UACC-257 melanoma.
Experiment [10] has as its system M14 melanoma.

As for `CN(C)CCCc1ccc(Nc2cnn(C)c(=O)c2Cl)cc1`, the growth in experiment [1] is 116%; in experiment [2], 89.8%; in experiment [3], 88.8%; in experiment [4] it was 108%; in [5] it was 90.2%; in [6] it was 113%. Further, the growth was 89.2% in experiment [7], 94% in experiment [8], 98.5% in experiment [9] and 100% in experiment [10].

`O=C(NNC(=O)c1ccc(OCc2nc3ccc(Cl)cc3[nH]2)cc1)Nc1ccc(Cl)c(Cl)c1`: the growth in experiment [1] was 73%; in experiment [2], 29.6%; in [3], 6.73% (active); in experiment [4] it was 44.1%; in [5], 69.4%; in [6], 85.6%. For the same compound, the growth in experiment [7] was 101%; in experiment [8] it was 43.3%; in experiment [9] it was 95.6%; in experiment [10], 56.4%.

As for `O=C1Nc2ccccc2/C1=C/C(=O)c1cc2ccccc2oc1=O`, the growth was 97.3% in [1]; 14.5% in [2]; 10.9% in experiment [3]; 97.6% in [4]; 91.4% in experiment [5]; 105% in [6]. Further, the growth in experiment [7] is 97.8%; in [8], 102%; in [9], 104%; in experiment [10], 101%.

As for `COc1ccc2[nH]c(O)c(N=Nc3nc(-c4ccc(Cl)cc4)cs3)c2c1`, the growth in experiment [1] is 4.95% (active); in experiment [2], 12.1%; in experiment [3] it was -63.5% (active); in [4], 17.6%; in experiment [5], -90% (active); in experiment [6], -9.32% (active). The growth is -46% (active) in [7], -60.5% (active) in experiment [8], 9.82% (active) in experiment [9] and -9.9% (active) in [10].

For the compound `CC(C)(C)c1cc(-c2cc(-c3ccccc3)[nH]c(=O)c2C#N)cc(C(C)(C)C)c1`, the growth is 34.5% in [1]; 62.9% in experiment [2]; 37.6% in experiment [3]; -21.4% (active) in experiment [4]; -2.55% (active) in [5]; 40.8% in experiment [6]. The growth in experiment [7] is 0.897% (active); in [8], 21.1%; in [9] it was 43.1%; in experiment [10] it was 40.2%.

`c1n[nH]cc1-c1nc2ccc3[nH]ncc3c2c2c1CC1(CCOCC1)CC2`: the growth in experiment [1] was 41.6%; in [2], 39.5%; in experiment [3] it was 22.6%; in [4] it was 59.4%; in experiment [5] it was -15.8% (active); in [6] it was 34.4%. In addition, the growth in experiment [7] is 65.8%; in [8], 26.6%; in [9], 53%; in [10] it was 23.9%.

As to `O=C(N/N=C/c1ccc(-c2cccc([N+](=O)[O-])c2)s1)c1[nH]c2ccc(Br)cc2c1-c1ccccc1`, the growth in experiment [1] was 106%; in experiment [2], 92.7%; in experiment [3], 86.1%; in experiment [4], 74.6%; in experiment [5] it was 90.8%; in [6] it was 92.7%. Besides, the growth was 103% in experiment [7], 96.6% in experiment [8], 85.6% in experiment [9] and 75.2% in experiment [10].

As for `O=CNc1ccc(-n2cnc3cc(-c4ccc(O)cc4)ccc32)cc1`, the growth in [1] was 86.7%; in [2], 64.7%; in [3], 65.9%; in experiment [4], 108%; in experiment [5], 86.5%; in [6], 84.6%. The growth is 103% in [7], 60.5% in experiment [8], 98.8% in experiment [9] and 91.5% in [10].

Consider `CC[C@]12C=CCN3CC[C@]4(C(=C(C(=O)OC)C1)Nc1cc(OC)c([C@@H]5[C@H]6O[C@H]6[C@@]6(CC)CC(C(=O)OC)=C7Nc8cc(O)ccc8[C@@]78CCN5[C@@H]68)cc14)[C@@H]32`, for which the growth was 23.2% in experiment [1]; -3.65% (active) in [2]; -77.4% (active) in experiment [3]; -54.2% (active) in experiment [4]; -34.2% (active) in experiment [5]; 22.3% in experiment [6]. Further, the growth was -47.2% (active) in experiment [7], -38.4% (active) in experiment [8], -10.2% (active) in [9] and -28.4% (active) in experiment [10].

As for `O=C(NNC(=S)NCCc1ccccc1)c1ccc(OCc2nc3ccc(Cl)cc3[nH]2)cc1`, the growth in [1] is 79.4%; in [2], 29.6%; in experiment [3] it was 65.5%; in experiment [4], 95.5%; in [5], 93%; in [6], 70.4%. The growth in experiment [7] was 61.4%; in [8], 84.3%; in experiment [9], 79.9%; in experiment [10], 93.9%.

With `Cn1cc(-c2cc(N)n3nc(-c4c[nH]c5ccccc45)cc3n2)c2cc(F)ccc21`, the growth in experiment [1] is 46.2%; in experiment [2], 3.57% (active); in experiment [3], 76.8%; in experiment [4], -52.2% (active); in [5], 148%; in [6], 65.3%. Moreover, the growth in [7] is -50.8% (active); in [8], -61.9% (active); in experiment [9] it was 45.7%; in experiment [10], -0.365% (active).

For the compound `O=C(N/N=C/c1c[nH]c2ccccc12)Nc1ccc(F)c(Cl)c1`, the growth in experiment [1] was 61.5%; in experiment [2] it was 15.4%; in [3] it was 56.3%; in experiment [4] it was 61.3%; in experiment [5] it was 18.3%; in [6] it was 39.7%. The growth is 13.8% in experiment [7], 27.3% in experiment [8], 60.9% in [9] and 33.7% in [10].

Take `O=C(Nc1ccc(Cl)c(C(F)(F)F)c1)N1CCN(c2cc(-c3cn(-c4ccccc4)nc3-c3cccc(O)c3)ccn2)CC1`: the growth in experiment [1] was 22.5%; in [2] it was 14.8%; in experiment [3], -31.4% (active); in experiment [4] it was -48.6% (active); in [5] it was -35.4% (active); in [6] it was 2.35% (active). Moreover, the growth in [7] was -37.2% (active); in [8], 7.9% (active); in [9], -16.6% (active); in [10], -19.3% (active).
